{
  "source": "PubChem BioAssay (NCATS)",
  "key": {"[1]": {"tested_on": "Zika virus NS2B-NS3 protease (unlinked complex)", "test": "Primary screen GU Rhodamine qHTS for Zika virus inhibitors: Unlinked NS2B-NS3 protease assay (AID 1347159); further: nearly all actives have a fitted effect of over 60% in size", "in_short": "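Percent inhibition came from the 15-min rise in Rhodamine110 fluorescence (1.5 microM substrate, ~15% conversion), normalized to no-inhibitor and no-enzyme wells and Hill-fitted. Unlinked protease, 25 nM, pH 8.0 Tris buffer; compounds up to 114 microM, 15-min preincubation.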"}, "[2]": {"tested_on": "Zika virus NS2B-NS3 protease (linked construct)", "test": "Primary screen NINDS Rhodamine qHTS for Zika virus inhibitors (AID 1347160); further: nearly all actives have a fitted effect of over 55% in size", "in_short": "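Rhodamine110-peptide cleavage (1.5 µM substrate) by 25 nM linked NS2B-NS3 enzyme at pH 8.0 (Tris, Tween 20), after 15 min RT preincubation with compounds; 15-min fluorescence change normalized to controls and Hill-fitted.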"}, "[3]": {"test": "Confirmatory screen NINDS Rhodamine qHTS for Zika virus inhibitors (AID 1347161); further: nearly all actives have a fitted effect of over 60% in size", "conditions": "purified enzyme assay, Rhodamine110 substrate fluorescence, 15 min", "in_short": "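Kinetic fluorescence (Ex 480 nm, Em 540 nm) over 15 min with 1.5 microM Rhodamine110 peptide and 25 nM linked protease.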"}},
  "note": "Records with an inconclusive call do not appear. A call without a number means that no potency is given here. A number with no mark means an inactive call. Calls of active or inactive are those of the source. The call rests on the fitted dose curve; in most records, active means well fitted inhibition curve with a large enough effect; inconclusive means small, poorly fitted or top-dose-only effect; inactive means no such curve, though single readings can be large or run the other way. Potency means the concentration at half of the fitted maximal effect.",
  "data": [
    {"smiles": "CCC(NC(=O)CC(NC(=O)C(CO)NC(=O)C(CC)NC(=O)c1ccc[nH]1)c1ccccc1)C(=O)O", "note": "(stereo not given)", "values": [
      {"measurement": "Potency", "setting": "[1]", "result": "inactive"},
      {"measurement": "Potency", "setting": "[2]", "result": "inactive"}
    ]},
    {"smiles": "CC1(C)C(=O)N2c3ccccc3[C@]3(CC(n4cnc5ccccc5c4=O)C(=O)O3)[C@H]2N1O", "note": "(stereo not given in full)", "values": [
      {"measurement": "Potency", "setting": "[1]", "result": "inactive"},
      {"measurement": "Potency", "setting": "[2]", "result": "inactive"}
    ]},
    {"smiles": "O=C(C1CC1)N1CC[C@@H](Cc2n[nH]c(=O)n2-c2ccc(-c3ccc4occc4c3)cc2)C1", "values": [
      {"measurement": "Potency", "setting": "[1]", "result": "inactive"},
      {"measurement": "Potency", "setting": "[2]", "result": "inactive"}
    ]},
    {"smiles": "CC1CCC2C(C)(C)C(O)CCC2(C)C12Cc1c(O)cc3c(c1O2)C(N)=NC3", "note": "(stereo not given)", "values": [
      {"measurement": "Potency", "setting": "[1]", "result": "inactive"},
      {"measurement": "Potency", "setting": "[2]", "result": "inactive"}
    ]},
    {"smiles": "C=C1CC2C3(C)C(O)CC(=O)C(C)(C)C3C(OC(C)=O)C(OC(C)=O)C2(C)C2C(=O)OC(C)(C(=O)OC)C(=O)C12C", "note": "(stereo not given)", "values": [
      {"measurement": "Potency", "setting": "[1]", "result": "inactive"},
      {"measurement": "Potency", "setting": "[2]", "result": "inactive"}
    ]},
    {"smiles": "O=C(c1ccc(F)cc1)C1CCN(CCn2c(=O)nc3n(c2=O)CCCC3)CC1", "values": [
      {"measurement": "Potency", "setting": "[1]", "result": "inactive"},
      {"measurement": "Potency", "setting": "[2]", "result": "inactive"}
    ]},
    {"smiles": "CC1CC(O)CC(C)(C)C1(O)CCO", "note": "(stereo not given)", "values": [
      {"measurement": "Potency", "setting": "[1]", "result": "inactive"},
      {"measurement": "Potency", "setting": "[2]", "result": "inactive"}
    ]},
    {"smiles": "O=C(/C=C/c1ccc(O)cc1)O[C@H]1[C@@H]2C=CO[C@@H](O[C@@H]3O[C@H](CO)[C@@H](O)[C@H](O)[C@H]3O)[C@@H]2[C@@]2(CO)O[C@@H]12", "values": [
      {"measurement": "Potency", "setting": "[1]", "result": "inactive"},
      {"measurement": "Potency", "setting": "[2]", "result": "inactive"}
    ]},
    {"smiles": "O=C(O)Cc1nn(Cc2nc3cc(C(F)(F)F)ccc3s2)c(=O)c2nccnc12", "values": [
      {"measurement": "Potency", "setting": "[1]", "result": "inactive"},
      {"measurement": "Potency", "setting": "[2]", "result": "inactive"}
    ]},
    {"smiles": "COCCN(C)Cc1ccc2nc3sc(C(=O)N(C)C4CCCCC4)cn3c2c1", "values": [
      {"measurement": "Potency", "setting": "[1]", "result": "inactive"},
      {"measurement": "Potency", "setting": "[2]", "result": "inactive"}
    ]},
    {"smiles": "NS(=O)(=O)OC[C@@H]1C[C@@H](n2ccc3c(N[C@H]4CCc5ccccc54)ncnc32)C[C@@H]1O", "values": [
      {"measurement": "Potency", "setting": "[1]", "result": "inactive"},
      {"measurement": "Potency", "setting": "[2]", "result": "inactive"}
    ]},
    {"smiles": "C[C@@H]1O[C@@H](O[C@H]2[C@H](O)[C@@H](O)[C@H](OC[C@H]3O[C@@H](OC(=O)[C@]45CCC(C)(C)C[C@H]4C4=CCC6[C@@]7(C)C[C@H](O)[C@H](O[C@@H]8O[C@H](CO)[C@@H](O)[C@H](O)[C@H]8O)[C@@](C)(C(=O)O)C7CC[C@@]6(C)[C@]4(C)CC5)[C@H](O[C@@H]4O[C@H](CO)[C@@H](O)[C@H](O)[C@H]4O)[C@@H](O)[C@@H]3O)O[C@@H]2CO)[C@H](O)[C@H](O)[C@H]1O", "note": "(stereo not given in full)", "values": [
      {"measurement": "activity change, negative = inhibition", "setting": "[1]", "result": "-27.3% [at 19.1 µM]"},
      {"measurement": "activity change, negative = inhibition", "setting": "[2]", "result": "-5.11% [at 10.7 µM]"}
    ]},
    {"smiles": "CNC(=O)COC(=O)NCCC1CCN(c2cccc(C)n2)CC1", "values": [
      {"measurement": "Potency", "setting": "[1]", "result": "inactive"},
      {"measurement": "Potency", "setting": "[2]", "result": "inactive"}
    ]},
    {"smiles": "CC1[C@@H](O)[C@@H](O)C2[C@]3(C)C(C[C@H]4OC(=O)[C@H](O)[C@]1(O)[C@@]24C)C(C)(O)C[C@H](O)[C@H]3O", "note": "(stereo not given in full)", "values": [
      {"measurement": "Potency", "setting": "[1]", "result": "inactive"},
      {"measurement": "Potency", "setting": "[2]", "result": "inactive"}
    ]},
    {"smiles": "CC(C)NC[C@H](O)COc1ccc(CCOCC2CC2)cc1", "values": [
      {"measurement": "Potency", "setting": "[1]", "result": "inactive"},
      {"measurement": "Potency", "setting": "[2]", "result": "inactive"}
    ]},
    {"smiles": "C=C[C@H]1[C@H](O[C@@H]2O[C@H](CO[C@@H]3OC[C@](O)(CO)[C@H]3O)[C@@H](O)[C@H](O)[C@H]2O)OC=C2C(=O)OCC[C@H]21", "values": [
      {"measurement": "Potency", "setting": "[1]", "result": "inactive"},
      {"measurement": "Potency", "setting": "[2]", "result": "inactive"}
    ]},
    {"smiles": "CC(O)C(O)/C=C/C=C/C(=O)O[C@@H]1C=C2COC(=O)[C@]2(O)[C@@]2(C)CCCC(C)(C)C12", "note": "(stereo not given in full)", "values": [
      {"measurement": "Potency", "setting": "[1]", "result": "inactive"},
      {"measurement": "Potency", "setting": "[2]", "result": "inactive"}
    ]},
    {"smiles": "COC(=O)C1=CO[C@@H](O[C@@H]2O[C@H](CO[C@@H]3O[C@H](COC(=O)/C=C/c4ccc(O)cc4)[C@@H](O)[C@H](O)[C@H]3O)[C@@H](O)[C@H](O)[C@H]2O)[C@@H]2C(CO)=CC[C@H]12", "values": [
      {"measurement": "Potency", "setting": "[1]", "result": "inactive"},
      {"measurement": "Potency", "setting": "[2]", "result": "inactive"}
    ]},
    {"smiles": "CC1C(=O)CC2C3C(O)CC(C(=O)O)C12CC3(C)C", "note": "(stereo not given)", "values": [
      {"measurement": "Potency", "setting": "[1]", "result": "inactive"},
      {"measurement": "Potency", "setting": "[2]", "result": "inactive"}
    ]},
    {"smiles": "NCCOCCOCCNC(=O)Cc1ccc(Nc2nc(NCc3ccc(F)cc3)nc(NCC3CCCCC3)n2)cc1", "values": [
      {"measurement": "Potency", "setting": "[1]", "result": "inactive"},
      {"measurement": "Potency", "setting": "[2]", "result": "inactive"}
    ]},
    {"smiles": "O=C(O[C@H]1[C@@H]2C=CO[C@@H](O[C@@H]3O[C@H](CO)[C@@H](O)[C@H](O)[C@H]3O)[C@@H]2[C@@]2(CO)O[C@@H]12)c1ccc(O)c(O)c1", "values": [
      {"measurement": "Potency", "setting": "[1]", "result": "inactive"},
      {"measurement": "Potency", "setting": "[2]", "result": "inactive"}
    ]},
    {"smiles": "CC1(C)CCCC2(C)C3=C(C(=O)OC3O)C(O)CC12", "note": "(stereo not given)", "values": [
      {"measurement": "Potency", "setting": "[1]", "result": "inactive"},
      {"measurement": "Potency", "setting": "[2]", "result": "inactive"}
    ]},
    {"smiles": "Cc1cc(O)c(C(C)C)cc1O[C@@H]1O[C@H](CO)[C@@H](O)[C@H](O)[C@H]1O", "values": [
      {"measurement": "Potency", "setting": "[1]", "result": "inactive"},
      {"measurement": "Potency", "setting": "[2]", "result": "inactive"}
    ]},
    {"smiles": "CCOc1nc2cccc(C(=O)O)c2n1Cc1ccc(-c2ccccc2-c2noc(=O)[nH]2)cc1", "values": [
      {"measurement": "Potency", "setting": "[1]", "result": "inactive"},
      {"measurement": "Potency", "setting": "[2]", "result": "inactive"}
    ]},
    {"smiles": "N#Cc1ccc2[nH]c(O)c(-c3ccc(CN4CCOCC4)cn3)c2c1", "values": [
      {"measurement": "Potency", "setting": "[1]", "result": "inactive"},
      {"measurement": "Potency", "setting": "[2]", "result": "inactive"}
    ]},
    {"smiles": "CC(C)(O)CNc1nc(Nc2ccnc(C(F)(F)F)c2)nc(-c2cccc(C(F)(F)F)n2)n1", "values": [
      {"measurement": "Potency", "setting": "[1]", "result": "inactive"},
      {"measurement": "Potency", "setting": "[2]", "result": "inactive"}
    ]},
    {"smiles": "CC(C)CC(=O)O[C@@H]1OC=C(CO[C@@H]2O[C@H](CO[C@@H]3O[C@H](CO)[C@@H](O)[C@H](O)[C@H]3O)[C@@H](O)[C@H](O)[C@H]2O)[C@H]2C[C@H](O)[C@@H](CO)[C@@H]12", "values": [
      {"measurement": "Potency", "setting": "[1]", "result": "inactive"},
      {"measurement": "Potency", "setting": "[2]", "result": "inactive"}
    ]},
    {"smiles": "CC1(C)NC2N(C1=O)c1ccccc1C2(O)CC(C(=O)O)n1cnc2ccccc2c1=O", "note": "(stereo not given)", "values": [
      {"measurement": "Potency", "setting": "[1]", "result": "inactive"},
      {"measurement": "Potency", "setting": "[2]", "result": "inactive"}
    ]},
    {"smiles": "CCCn1cnc2c(NCc3ccccc3)nc(N[C@H](CC)CO)nc21", "values": [
      {"measurement": "Potency", "setting": "[1]", "result": "inactive"},
      {"measurement": "Potency", "setting": "[2]", "result": "inactive"}
    ]},
    {"smiles": "C=C[C@H]1[C@H](O[C@@H]2O[C@H](CO)[C@@H](O)[C@H](O)[C@H]2O)OC=C(C(=O)OC)[C@H]1C[C@@H]1N[C@H](C(=O)O)Cc2c1[nH]c1ccccc21", "values": [
      {"measurement": "Potency", "setting": "[1]", "result": "inactive"},
      {"measurement": "Potency", "setting": "[2]", "result": "inactive"}
    ]},
    {"smiles": "COC1=CC(=O)C[C@@H](C)[C@]12Oc1cc(OC)cc(OC)c1C2=O", "values": [
      {"measurement": "Potency", "setting": "[1]", "result": "inactive"},
      {"measurement": "Potency", "setting": "[2]", "result": "inactive"}
    ]},
    {"smiles": "CO[C@@H](Cc1ccc(OCCc2nc(-c3ccccc3)oc2C)c2ccsc12)C(=O)O", "values": [
      {"measurement": "Potency", "setting": "[1]", "result": "17.8 µM (active)"},
      {"measurement": "Potency", "setting": "[2]", "result": "12.6 µM (active)"}
    ]},
    {"smiles": "CC1(C)CC2C3=CCC4C5(C)CCC(OC6OC(CO)C(O)C(OC7OC(CO)C(O)C(OC8OC(CO)C(O)C(OC9OC(COC%10OC(CO)C(O)C(O)C%10O)C(O)C(O)C9O)C8O)C7O)C6O)C(C)(C)C5CCC4(C)C3(C)CCC2(C(=O)O)CC1O", "note": "(stereo not given)", "values": [
      {"measurement": "Potency", "setting": "[3]", "result": "7.42 µM (active)"}
    ]}
  ]
}
